# ELG1 DNA repair – inhibitors of ELG1-dependent DNA repair in HEK293T cells; 330,000 compounds, 2.3% hits; AID 504467; Potency, µM (highest dose often 46.1 µM), for inactives: top-dose activity change, negative = inhibition, usual class: inhibitors; HEK293T ELG1-luciferase reporter, luminescence, 16 h; DNA damage induced by 5-fluorouridine; further: on the % scale 0 is the no-effect control and ±100 the full control effect; nearly all actives have a fitted effect of over 55% in size
#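 Cells (2,000 per well) received 5-fluorouridine plus test compound or DMSO and were incubated 16 hr at 37 °C, 5% CO2. Luciferase activity was read by luminescence 30 min after ONE-Glo addition; signal suppression marked inhibition of damage-induced ELG1 function.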
# NPC1 promoter act – activators of NPC1 promoter | Huh7 NPC1 promoter luciferase reporter, 24 h | Potency, µM (series often up to 9.22 µM), inactives show top-dose activation, most hits filed as activators | 320,000 compounds, 2.4% hits; further: % of control where 0% means no effect; nearly all actives have a fitted effect of over 60% in size
#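 Luminescence from an NPC1 promoter-driven luciferase reporter in stably transfected Huh7 cells was measured after 24 h compound treatment at 37 °C, followed by 10 min ambient incubation with luciferase detection reagent.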
# ELG1 genotoxic – induces genotoxicity in HEK293T cells with luciferase-tagged ELG1 | AID 504466 | HEK293T ELG1-luciferase reporter, luminescence, 16 h | 330,000 compounds, 1.3% hits | Potency, µM (highest dose often 46 µM), inactives show at the highest dose activity change, positive = activation, actives largely listed as activators; further: % of control where 0% means no effect; nearly all actives have a fitted effect of over 60% in size
#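 Step 1: seed 2,000 HEK293T ELG1-luciferase cells per well. Step 2: add compound or DMSO, incubate 16 hr at 37 °C. Step 3: ONE-Glo, 30 min at room temperature, read luminescence.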
# SMN2 splice up – increases expression of the SMN2 splice variant; AID 1458; HEK293 SMN2-luciferase splicing reporter, luminescence, 30-36 h; 210,000 compounds, 2.8% hits; Potency, µM (titrated, usually from 46.1 µM), for inactives: top-dose activity change, positive = activation, usual class: activators; further: % of control where 0% means no effect; nearly all actives have a fitted effect of over 55% in size
#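 HEK293 cells carry an SMN2 minigene-luciferase reporter in which exon 7 inclusion puts luciferase in frame. Cells were seeded at 2000 cells/well, attached for 10-12 hours, then exposed to compounds for 30-36 hours at 37C before ONE-Glo luminescence.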
# FLuc counter – inhibits or activates purified firefly luciferase, miR-21 counter-screen; P08659; purified FLuc, Km substrates, luminescence inhibition; Potency, µM (series often up to 57.5 µM), for the others: at the highest dose activity change, negative = inhibition, hits mostly inhibitors; 360,000 compounds, 6.9% hits; AID 588342;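 further: plate controls were vehicle for no effect and reference inhibitor for full effect; nearly all actives have a fitted effect of over 55% in size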
# Target sequence (P08659 whole entry, looked up): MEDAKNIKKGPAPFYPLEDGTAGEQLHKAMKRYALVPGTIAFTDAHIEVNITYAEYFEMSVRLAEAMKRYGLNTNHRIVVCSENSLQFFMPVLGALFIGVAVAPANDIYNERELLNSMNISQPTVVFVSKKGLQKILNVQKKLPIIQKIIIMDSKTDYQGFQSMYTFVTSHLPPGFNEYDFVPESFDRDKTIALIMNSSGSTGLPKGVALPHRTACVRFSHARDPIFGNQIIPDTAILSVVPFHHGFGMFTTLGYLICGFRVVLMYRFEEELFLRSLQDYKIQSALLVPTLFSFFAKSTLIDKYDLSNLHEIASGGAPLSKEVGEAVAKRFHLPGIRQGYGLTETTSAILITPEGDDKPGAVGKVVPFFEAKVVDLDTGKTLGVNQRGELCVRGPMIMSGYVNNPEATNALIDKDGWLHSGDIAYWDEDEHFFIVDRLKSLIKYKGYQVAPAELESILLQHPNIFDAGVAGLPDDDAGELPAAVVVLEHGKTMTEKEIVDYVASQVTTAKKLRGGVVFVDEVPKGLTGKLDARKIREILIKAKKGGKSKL
#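 Purified P. pyralis luciferase, 10 nM final, with Km-level 10 uM D-luciferin and 10 uM ATP in 50 mM Tris acetate pH 7.5, 10 mM Mg acetate, 0.01% Tween-20, 0.05% BSA; 6-point qHTS titration about 60 µM downward; luminescence read.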
# Rab9 prom act – Rab9 promoter activation; Huh7 Rab9 promoter-luciferase reporter, luminescence, 24 h; 320,000 compounds, 2.8% hits; Potency, µM (highest dose often 9.22 µM), for the others: top-dose activation, negative = inhibition, usual class: activators; further: % of control where 0% means no effect; nearly all actives have a fitted effect of over 60% in size
#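 Steps: seed 1500 Huh7 Rab9-luc cells per well, rest 2 h at 37 °C; add compound in DMSO; incubate 24 h; add luciferase reagent, 10 min ambient; read luminescence.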
# * hit, by the source's call; ? = inconclusive; nt = no result shown; [ ] = another dose, or the depositor's remark. In the library only some 9.2% were active in any assay of this set; here they are far more common. The call rests on the fitted dose curve; in most records, active means well fitted curve in the direction sought with a large enough effect; inconclusive means small, poorly fitted or top-dose-only effect, or another doubt; inactive means no such curve, though single readings can be large; an effect the other way counts as inactive or inconclusive. Potency means the concentration at half of the fitted maximal effect.
SMILES,ELG1 DNA repair,NPC1 promoter act,ELG1 genotoxic,SMN2 splice up,FLuc counter,Rab9 prom act
CN(C)c1ccc(NC(=O)CN2C(=O)CN=C(c3ccccc3)c3cc(Cl)ccc32)cc1,?,1%,-6%,-5%,0%,-4%
N#CSCSC#N,nt,nt,nt,-98%,nt,nt
Cc1ccc(-c2nc3ccc(Cl)cc3n2OC(=O)N(C)C)cc1,?,3.2µM*,2.9µM*,-15%,?,3.2µM*
COC(=O)c1cn(CCOc2ccccc2)c2ccccc12,?,22%,21µM*,23%,?,2%
Cn1nnc2cc(NC(=O)Nc3cccc(Cl)c3)ccc21,?,2µM*,?,nt,?,1.4µM*
COC(=O)c1nc(-c2ccc3c(n2)C(=O)C(N)=C(OC)C3=O)c(N)c(-c2ccc(OC)c(OC)c2O)c1C,2.1µM*,-33%,-13%,nt,0%,-35%
CC(=O)OC1C[C@H](O[C@@H]2C(O)C[C@H](O[C@@H]3C(O)C[C@@H](OC4CC[C@]5(C)C(CCC6C5CC(O)[C@@]5(C)C(C7=CC(=O)OC7)CC[C@@]65O)C4)OC3C)OC2C)O[C@H](C)[C@H]1O[C@H]1OC(CO)C(O)C(O)C1O (some centres undefined),nt,nt,nt,-71%,nt,nt
C[C@@]12CC[C@H]3[C@@H](CC[C@H]4C[C@@H](O)CC[C@]43C)[C@H]1CC[C@@H]2C(=O)C[C@H](O)C(F)(F)F,nt,nt,nt,-9%[9.22 µM],nt,nt
C[C@H]1CN([C@@H](C)CO)C(=O)c2cc(NC(=O)C3CCCCC3)ccc2O[C@H]1CN(C)Cc1ccc(-c2ccccc2)cc1,10µM*,nt,-4%,nt,nt,nt
CCCCn1c(N)c(C(=O)OCCOC)c2nc3ccccc3nc21,8.2µM*,-5%,-6%,nt,-12%,0%
O=C1CN=C(c2ccc[nH]2)c2cc(Cl)ccc2N1,8.2µM*,-7%,-19%,nt,-1%,-10%
O=c1c2ccccc2nc(-c2ccc(-c3ccccc3)cc2)n1-c1ccncc1,?,-1%,-4%,-20%,17µM*,-3%
CCC(=Nc1ccc(OC)cc1OC)c1c(O)n(C)c(=O)n(C)c1=O,?,6%,-5%,-59%,-4%,-11%
O=C1NC(=O)N(c2ccc3c(c2)OCO3)C(=O)/C1=C\c1ccc(-c2ccccc2C(=O)O)o1,3%,-4%,0%,nt,15µM*,-3%
O=P(O)(O)CCP(=O)(O)O,nt,nt,nt,-16%[9.22 µM],nt,nt
Cn1cccc1C(=O)OCC(=O)NCc1cccs1,?,nt,0%,nt,nt,nt
CC12CC[C@H]3[C@@H](CCC4(O)C[C@H](O)CCC34/C=N/NC(=O)c3ccccc3O)C1(O)CCC2C1=CC(=O)OC1 (some centres undefined),?,7%,-13%,nt,27µM*,-8%
O=Cc1cn(CCCOc2ccccc2)c2ccccc12,?,?,-9%,-61%,-19%,?
COc1ccc(-c2cc(=Nc3ccccc3)c3cc(C)ccc3o2)cc1,?,6%,?,?,27µM*,21%
C/C(=C\C(=O)c1ccc(Br)cc1)NCc1ccccc1,?,1%,?,-4%,24µM*,18%
CCN(CC)S(=O)(=O)c1ccc(NN=C(C#N)C#N)cc1,?,1%,-20%,nt,?,-7%
CCOP(=O)(OCC)c1nc(-c2ccc(Cl)cc2)oc1NCc1ccccc1,23µM*,-5%,-6%,-6%,-2%,0%
COC1CC(OC2CCC3(C)C(CCC4C3CCC3(C)C(C5=CC(=O)OC5)C(OC(C)=O)CC43O)C2)OC(C)C1OC1OC(COC2OC(CO)C(O)C(O)C2O)C(O)C(O)C1O (centres undefined),2.9µM*,-44%,-11%,nt,-3%,-42%
COC(=O)C(Cc1ccc(N(CCCl)CCCl)cc1)N=Cc1ccccc1O (centres undefined),18µM*,-34%,?,nt,-13%,-49%
CC(=O)Nc1ccccc1C(=O)OCc1ccccc1F,?,16%,?,24%,-4%,17%
CC(=O)O[C@H](CC(=O)O)C[N+](C)(C)C,-6%,-6%,-10%,nt,-1%,-5%
CN=C=O,nt,nt,nt,-6%,nt,nt
